Assay in all cases: DAPPL (digital affinity profiling via proximity ligation, sequencing); 10 mM Tris-HCl pH 7.5, 50 mM NaCl, 1 mM DTT, 4% glycerol, room temperature, 30 min; GST-TFs on glutathione beads, 16-mer random dsDNA library, 0.1% formaldehyde crosslink after washing; high values mean tight binding
For assay [1], the target named is T1, FLI1 (Homo sapiens, UniProt Q01543 1-452).
T1 sequence: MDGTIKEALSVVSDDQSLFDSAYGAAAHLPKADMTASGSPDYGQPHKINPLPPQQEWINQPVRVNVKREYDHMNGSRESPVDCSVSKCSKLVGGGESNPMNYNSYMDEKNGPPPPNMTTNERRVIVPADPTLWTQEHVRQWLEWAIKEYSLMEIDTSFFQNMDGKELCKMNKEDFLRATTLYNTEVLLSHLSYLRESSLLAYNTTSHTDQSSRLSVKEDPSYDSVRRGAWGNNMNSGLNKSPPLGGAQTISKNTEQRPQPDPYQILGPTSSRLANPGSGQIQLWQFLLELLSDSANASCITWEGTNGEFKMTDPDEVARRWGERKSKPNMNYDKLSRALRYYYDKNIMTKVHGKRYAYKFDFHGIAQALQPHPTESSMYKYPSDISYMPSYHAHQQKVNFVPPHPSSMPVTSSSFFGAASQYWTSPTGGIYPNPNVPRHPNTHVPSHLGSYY
As to conditions: protein: recombinant; tags: N-terminal GST; dsDNA, one strand shown. The procedure, abridged: (§1)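 Sequencing on an Illumina NextSeq500 followed washing, crosslinking with 0.1% formaldehyde, proximity ligation (BsaI/T4 ligase, 1 h, 37 °C) and PCR amplification of pools that had been incubated for 30 min at room temperature with 200 nmole of a random double-stranded 16-mer DNA library in Tris/NaCl/DTT/glycerol buffer. Each pool held DNA-barcoded human transcription factors, expressed in yeast as GST fusions and captured on glutathione beads, plus a tag-only sample. Binding signal is a hexamer's read frequency for a factor divided by its frequency in the tag-only sample.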

Assay [2] has as its target T2, ELK1 (Homo sapiens, UniProt P19419 1-428).
T2 sequence: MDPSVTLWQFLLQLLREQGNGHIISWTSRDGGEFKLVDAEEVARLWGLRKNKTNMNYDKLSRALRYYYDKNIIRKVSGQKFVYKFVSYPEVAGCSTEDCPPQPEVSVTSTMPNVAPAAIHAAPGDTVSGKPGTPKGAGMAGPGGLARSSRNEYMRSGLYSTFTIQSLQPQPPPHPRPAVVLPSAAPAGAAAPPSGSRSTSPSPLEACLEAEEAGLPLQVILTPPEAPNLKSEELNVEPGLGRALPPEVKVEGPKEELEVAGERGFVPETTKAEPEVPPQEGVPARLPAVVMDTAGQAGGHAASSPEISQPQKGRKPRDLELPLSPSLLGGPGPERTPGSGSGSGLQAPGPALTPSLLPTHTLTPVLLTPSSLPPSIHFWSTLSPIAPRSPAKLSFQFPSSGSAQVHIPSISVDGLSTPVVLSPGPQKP
The settings on record: protein: recombinant; tags: N-terminal GST; dsDNA, one strand shown. The procedure, abridged: as §1

In assay [3] the target is T3, GABPA (Homo sapiens, UniProt Q06546 1-454).
T3 sequence: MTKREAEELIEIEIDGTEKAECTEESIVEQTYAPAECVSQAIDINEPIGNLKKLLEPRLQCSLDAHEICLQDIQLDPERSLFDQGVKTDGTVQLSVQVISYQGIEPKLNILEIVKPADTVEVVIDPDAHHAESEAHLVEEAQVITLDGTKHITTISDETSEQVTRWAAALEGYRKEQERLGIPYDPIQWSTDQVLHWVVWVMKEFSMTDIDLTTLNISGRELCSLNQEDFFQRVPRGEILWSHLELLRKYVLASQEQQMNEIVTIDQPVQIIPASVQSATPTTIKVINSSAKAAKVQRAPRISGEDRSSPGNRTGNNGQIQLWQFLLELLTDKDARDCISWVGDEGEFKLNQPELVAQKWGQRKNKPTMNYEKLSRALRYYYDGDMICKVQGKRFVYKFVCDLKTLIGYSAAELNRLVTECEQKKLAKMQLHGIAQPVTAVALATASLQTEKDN
As to conditions: protein: recombinant; tags: N-terminal GST; dsDNA, one strand shown. In outline:
as §1

The target of assay [4] is T4, ERG (Homo sapiens, UniProt P11308 1-479).
T4 sequence: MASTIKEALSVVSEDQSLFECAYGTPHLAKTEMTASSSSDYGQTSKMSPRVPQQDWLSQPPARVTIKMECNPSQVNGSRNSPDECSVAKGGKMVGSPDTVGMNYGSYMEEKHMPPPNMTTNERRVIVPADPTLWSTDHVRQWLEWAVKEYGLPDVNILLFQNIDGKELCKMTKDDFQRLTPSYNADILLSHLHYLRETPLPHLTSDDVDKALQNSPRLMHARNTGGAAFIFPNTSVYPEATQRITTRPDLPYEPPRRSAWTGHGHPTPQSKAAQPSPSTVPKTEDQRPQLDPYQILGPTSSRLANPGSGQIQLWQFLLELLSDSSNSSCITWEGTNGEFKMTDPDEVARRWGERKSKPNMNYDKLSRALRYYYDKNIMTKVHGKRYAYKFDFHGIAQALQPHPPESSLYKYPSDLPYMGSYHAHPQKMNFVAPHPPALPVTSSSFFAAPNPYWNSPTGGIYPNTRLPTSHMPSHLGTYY
As to conditions: protein: recombinant; tags: N-terminal GST; dsDNA, one strand shown. In outline:
as §1

Assay [5] concerns the target ELF1 (Homo sapiens, UniProt P32519 1-619). The settings on record: protein: recombinant; tags: N-terminal GST; dsDNA, one strand shown. The procedure, abridged: as §1
The target of assay [6] is T5, EHF (Homo sapiens, UniProt Q9NZC4 1-300).
T5 sequence: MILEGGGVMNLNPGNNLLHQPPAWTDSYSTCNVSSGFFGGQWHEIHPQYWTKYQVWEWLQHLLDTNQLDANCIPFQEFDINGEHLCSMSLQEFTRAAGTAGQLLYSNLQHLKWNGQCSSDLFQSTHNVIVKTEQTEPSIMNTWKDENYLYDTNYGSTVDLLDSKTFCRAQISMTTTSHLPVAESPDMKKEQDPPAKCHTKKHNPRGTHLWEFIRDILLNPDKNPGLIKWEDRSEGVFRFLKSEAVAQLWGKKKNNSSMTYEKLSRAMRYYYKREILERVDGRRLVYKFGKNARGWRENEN
As to conditions: protein: recombinant; tags: N-terminal GST; dsDNA, one strand shown. In outline:
as §1

Assay [7] concerns the target SPIB (Homo sapiens, UniProt Q01892 1-262). As to conditions: protein: recombinant; tags: N-terminal GST; dsDNA, one strand shown. In outline: as §1
Assay [8] has as its target T6, FEV (Homo sapiens, UniProt Q99581 1-238).
T6 sequence: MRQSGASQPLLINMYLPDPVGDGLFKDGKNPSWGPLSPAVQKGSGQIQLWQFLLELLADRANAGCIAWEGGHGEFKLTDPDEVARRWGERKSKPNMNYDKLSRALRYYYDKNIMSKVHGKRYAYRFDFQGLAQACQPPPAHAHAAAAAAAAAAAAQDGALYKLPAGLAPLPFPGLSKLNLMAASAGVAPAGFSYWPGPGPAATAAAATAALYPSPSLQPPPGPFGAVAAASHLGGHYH
The settings on record: protein: recombinant; tags: N-terminal GST; dsDNA, one strand shown. The procedure, abridged:
as §1

Assay [9] concerns the target ETV5 (Homo sapiens, UniProt P41161 1-510). As to conditions: protein: recombinant; tags: N-terminal GST; dsDNA, one strand shown. In outline:
as §1

Assay [10] has as its target HSF1 (Homo sapiens, UniProt Q00613 1-529). As to conditions: protein: recombinant; tags: N-terminal GST; chain copies: 3; dsDNA, one strand shown. The procedure, abridged:
as §1

Assay [11] concerns the target T7, SPIC (Homo sapiens, UniProt Q8N5J4 1-248).
T7 sequence: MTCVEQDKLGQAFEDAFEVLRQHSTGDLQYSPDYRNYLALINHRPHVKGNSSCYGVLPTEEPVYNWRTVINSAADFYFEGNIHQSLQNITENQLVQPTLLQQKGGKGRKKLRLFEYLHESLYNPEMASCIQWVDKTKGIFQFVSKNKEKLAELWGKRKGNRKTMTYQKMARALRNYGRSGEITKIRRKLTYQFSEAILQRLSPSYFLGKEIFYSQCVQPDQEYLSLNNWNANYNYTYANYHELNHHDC
As to conditions: protein: recombinant; tags: N-terminal GST; dsDNA, one strand shown. The procedure, abridged:
as §1

For assay [12], the target named is ELF4 (Homo sapiens, UniProt Q99607 1-663). The settings on record: protein: recombinant; tags: N-terminal GST; dsDNA, one strand shown. In outline: as §1
For assay [13], the target named is T8, ELK4 (Homo sapiens, UniProt P28324-2 1-405).
T8 sequence: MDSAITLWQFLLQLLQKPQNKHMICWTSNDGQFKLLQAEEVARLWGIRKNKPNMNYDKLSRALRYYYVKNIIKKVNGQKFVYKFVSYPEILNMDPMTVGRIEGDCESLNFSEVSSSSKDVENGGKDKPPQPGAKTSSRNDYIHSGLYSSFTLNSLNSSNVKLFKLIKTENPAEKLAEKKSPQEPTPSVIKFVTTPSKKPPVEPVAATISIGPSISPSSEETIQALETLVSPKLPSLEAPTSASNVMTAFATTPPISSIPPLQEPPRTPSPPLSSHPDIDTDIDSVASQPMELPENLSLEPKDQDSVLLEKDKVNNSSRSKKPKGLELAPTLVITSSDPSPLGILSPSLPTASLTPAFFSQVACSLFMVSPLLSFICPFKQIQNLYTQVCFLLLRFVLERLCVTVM
The settings on record: protein: recombinant; tags: N-terminal GST; dsDNA, one strand shown. The procedure, abridged:
as §1

Assay [14] concerns the target T9, ETV2 (Homo sapiens, UniProt O00321 1-342).
T9 sequence: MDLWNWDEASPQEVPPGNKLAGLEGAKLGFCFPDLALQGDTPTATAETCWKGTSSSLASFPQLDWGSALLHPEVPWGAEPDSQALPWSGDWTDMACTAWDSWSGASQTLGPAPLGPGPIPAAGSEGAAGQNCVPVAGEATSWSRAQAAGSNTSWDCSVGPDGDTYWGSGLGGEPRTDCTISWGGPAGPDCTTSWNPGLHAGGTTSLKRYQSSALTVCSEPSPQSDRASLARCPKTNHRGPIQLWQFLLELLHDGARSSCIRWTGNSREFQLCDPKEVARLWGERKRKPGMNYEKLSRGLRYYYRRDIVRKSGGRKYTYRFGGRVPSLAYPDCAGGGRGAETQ
As to conditions: protein: recombinant; tags: N-terminal GST; dsDNA, one strand shown. The procedure, abridged:
as §1

Assay [15] deals with T10, ELF3 (Homo sapiens, UniProt P78545 1-371).
T10 sequence: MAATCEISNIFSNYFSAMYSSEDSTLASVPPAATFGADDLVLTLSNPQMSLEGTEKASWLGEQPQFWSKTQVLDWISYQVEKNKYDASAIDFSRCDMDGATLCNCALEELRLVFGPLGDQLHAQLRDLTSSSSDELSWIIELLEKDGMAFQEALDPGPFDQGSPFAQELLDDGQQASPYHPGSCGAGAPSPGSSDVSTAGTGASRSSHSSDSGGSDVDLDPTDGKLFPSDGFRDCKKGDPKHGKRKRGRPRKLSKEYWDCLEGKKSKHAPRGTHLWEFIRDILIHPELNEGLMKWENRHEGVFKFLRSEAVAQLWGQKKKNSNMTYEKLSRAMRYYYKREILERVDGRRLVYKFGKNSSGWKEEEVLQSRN
As to conditions: protein: recombinant; tags: N-terminal GST; dsDNA, one strand shown. The procedure, abridged: as §1

For assay [16], the target named is CRX (Homo sapiens, UniProt O43186 1-299). As to conditions: protein: recombinant; tags: N-terminal GST; dsDNA, one strand shown. The procedure, abridged:
as §1

Assay [17] has as its target ETV1 (Homo sapiens, UniProt P50549 1-477). The settings on record: protein: recombinant; tags: N-terminal GST; dsDNA, one strand shown. In outline:
as §1

Sequence of HSF1 (Q00613 whole entry): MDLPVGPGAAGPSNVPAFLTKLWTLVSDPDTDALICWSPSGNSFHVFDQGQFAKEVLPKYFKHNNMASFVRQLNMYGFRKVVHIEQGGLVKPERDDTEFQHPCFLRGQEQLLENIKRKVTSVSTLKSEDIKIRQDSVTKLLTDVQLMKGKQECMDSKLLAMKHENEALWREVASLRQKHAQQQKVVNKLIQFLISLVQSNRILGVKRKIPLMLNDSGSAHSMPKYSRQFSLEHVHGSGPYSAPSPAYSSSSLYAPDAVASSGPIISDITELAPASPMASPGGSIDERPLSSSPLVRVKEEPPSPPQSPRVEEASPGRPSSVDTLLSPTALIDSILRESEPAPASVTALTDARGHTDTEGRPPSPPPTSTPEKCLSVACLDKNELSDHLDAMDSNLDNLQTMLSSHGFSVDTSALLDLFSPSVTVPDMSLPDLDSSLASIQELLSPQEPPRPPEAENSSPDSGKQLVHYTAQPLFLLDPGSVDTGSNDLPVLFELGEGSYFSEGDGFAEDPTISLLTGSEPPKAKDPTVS
Sequence of ETV1 (P50549 whole entry): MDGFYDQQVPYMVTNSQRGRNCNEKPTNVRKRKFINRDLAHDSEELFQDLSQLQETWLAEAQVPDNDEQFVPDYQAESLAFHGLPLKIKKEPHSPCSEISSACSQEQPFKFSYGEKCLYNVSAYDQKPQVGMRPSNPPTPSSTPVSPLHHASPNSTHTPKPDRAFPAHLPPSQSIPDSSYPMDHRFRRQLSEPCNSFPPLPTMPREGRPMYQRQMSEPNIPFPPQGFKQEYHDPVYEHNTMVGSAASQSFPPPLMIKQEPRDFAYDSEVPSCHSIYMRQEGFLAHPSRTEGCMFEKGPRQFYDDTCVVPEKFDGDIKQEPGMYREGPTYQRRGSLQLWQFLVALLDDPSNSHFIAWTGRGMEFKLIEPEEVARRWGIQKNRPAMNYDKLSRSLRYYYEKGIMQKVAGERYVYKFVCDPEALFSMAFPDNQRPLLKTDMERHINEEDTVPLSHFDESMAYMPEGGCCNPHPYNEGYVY
Sequence of SPIB (Q01892 whole entry): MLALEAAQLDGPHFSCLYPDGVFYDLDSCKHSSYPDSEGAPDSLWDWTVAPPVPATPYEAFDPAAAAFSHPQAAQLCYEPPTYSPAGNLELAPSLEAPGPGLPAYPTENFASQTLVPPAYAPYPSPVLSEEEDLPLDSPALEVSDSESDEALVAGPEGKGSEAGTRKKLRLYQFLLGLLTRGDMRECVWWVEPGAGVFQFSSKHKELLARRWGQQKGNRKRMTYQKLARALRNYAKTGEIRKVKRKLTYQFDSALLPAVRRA
Sequence of ETV5 (P41161 whole entry): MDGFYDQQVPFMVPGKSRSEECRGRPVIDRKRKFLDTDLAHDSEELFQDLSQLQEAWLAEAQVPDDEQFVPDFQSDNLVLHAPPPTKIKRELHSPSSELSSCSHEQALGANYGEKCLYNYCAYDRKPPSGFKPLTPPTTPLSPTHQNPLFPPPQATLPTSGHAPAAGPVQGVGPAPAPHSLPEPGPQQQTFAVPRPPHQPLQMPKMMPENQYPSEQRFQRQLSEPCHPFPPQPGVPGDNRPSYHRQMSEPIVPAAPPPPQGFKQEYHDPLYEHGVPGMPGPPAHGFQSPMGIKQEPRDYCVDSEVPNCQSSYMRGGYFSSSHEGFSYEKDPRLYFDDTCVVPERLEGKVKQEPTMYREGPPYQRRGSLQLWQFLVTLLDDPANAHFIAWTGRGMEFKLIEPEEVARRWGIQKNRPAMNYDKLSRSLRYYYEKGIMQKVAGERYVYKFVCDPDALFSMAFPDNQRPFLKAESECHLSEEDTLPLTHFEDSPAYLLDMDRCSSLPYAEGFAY
Sequence of ELF4 (Q99607 whole entry): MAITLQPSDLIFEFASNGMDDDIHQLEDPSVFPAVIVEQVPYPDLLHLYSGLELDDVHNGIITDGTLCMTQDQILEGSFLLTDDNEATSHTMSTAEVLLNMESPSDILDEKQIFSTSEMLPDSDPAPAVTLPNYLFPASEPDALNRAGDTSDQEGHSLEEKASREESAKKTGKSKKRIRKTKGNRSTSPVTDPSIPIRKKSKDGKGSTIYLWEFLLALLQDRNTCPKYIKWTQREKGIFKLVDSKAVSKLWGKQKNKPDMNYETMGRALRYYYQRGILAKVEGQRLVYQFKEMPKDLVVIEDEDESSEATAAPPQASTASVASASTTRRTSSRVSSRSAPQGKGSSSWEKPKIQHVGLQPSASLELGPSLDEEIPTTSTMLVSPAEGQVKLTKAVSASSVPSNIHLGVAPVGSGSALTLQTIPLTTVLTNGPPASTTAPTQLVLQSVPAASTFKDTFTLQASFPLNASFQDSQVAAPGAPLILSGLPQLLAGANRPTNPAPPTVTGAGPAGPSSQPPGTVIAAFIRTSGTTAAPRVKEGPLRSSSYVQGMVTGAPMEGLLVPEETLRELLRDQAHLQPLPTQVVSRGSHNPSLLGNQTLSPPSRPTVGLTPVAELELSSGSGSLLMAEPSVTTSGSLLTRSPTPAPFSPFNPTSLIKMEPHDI
Sequence of CRX (O43186 whole entry): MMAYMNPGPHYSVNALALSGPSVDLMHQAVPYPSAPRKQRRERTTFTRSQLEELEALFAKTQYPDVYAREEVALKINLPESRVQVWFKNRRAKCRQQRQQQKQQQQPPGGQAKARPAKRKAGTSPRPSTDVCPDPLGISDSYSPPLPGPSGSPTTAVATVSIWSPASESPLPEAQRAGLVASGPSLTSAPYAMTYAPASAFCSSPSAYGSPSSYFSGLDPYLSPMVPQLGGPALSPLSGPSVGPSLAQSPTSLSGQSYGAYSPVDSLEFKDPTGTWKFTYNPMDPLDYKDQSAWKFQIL
Sequence of ELF1 (P32519 whole entry): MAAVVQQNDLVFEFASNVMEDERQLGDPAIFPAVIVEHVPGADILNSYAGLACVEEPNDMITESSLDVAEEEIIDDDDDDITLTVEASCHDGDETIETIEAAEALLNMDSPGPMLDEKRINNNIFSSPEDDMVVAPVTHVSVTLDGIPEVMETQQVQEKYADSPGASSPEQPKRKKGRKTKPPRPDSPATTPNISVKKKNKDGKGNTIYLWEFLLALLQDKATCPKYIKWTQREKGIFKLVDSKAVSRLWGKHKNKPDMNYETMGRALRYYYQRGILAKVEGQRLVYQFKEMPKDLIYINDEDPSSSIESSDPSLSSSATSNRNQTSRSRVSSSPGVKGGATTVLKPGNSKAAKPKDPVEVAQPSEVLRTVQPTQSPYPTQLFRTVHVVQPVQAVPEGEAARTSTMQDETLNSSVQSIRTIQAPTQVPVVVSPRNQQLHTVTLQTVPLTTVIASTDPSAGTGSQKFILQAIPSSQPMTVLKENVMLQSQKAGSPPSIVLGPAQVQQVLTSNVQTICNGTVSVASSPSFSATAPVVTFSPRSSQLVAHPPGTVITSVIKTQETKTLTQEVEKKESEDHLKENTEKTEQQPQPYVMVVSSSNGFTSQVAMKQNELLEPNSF

For the sequence TATGTG, the binding signal in assay [1] was 1 fold enrichment (6-mer frequency, TF over GST control); in [2], 1.08 fold enrichment (6-mer frequency, TF over GST control); in assay [3], 1.05 fold enrichment (6-mer frequency, TF over GST control); in [4] it was 1.06 fold enrichment (6-mer frequency, TF over GST control); in [5], 1.06 fold enrichment (6-mer frequency, TF over GST control); in assay [6], 1.07 fold enrichment (6-mer frequency, TF over GST control). The binding signal in assay [7] is 1.05 fold enrichment (6-mer frequency, TF over GST control); in [8], 1.08 fold enrichment (6-mer frequency, TF over GST control); in assay [9], 1.13 fold enrichment (6-mer frequency, TF over GST control); in [10] it was 1.01 fold enrichment (6-mer frequency, TF over GST control); in assay [11] it was 1.22 fold enrichment (6-mer frequency, TF over GST control); in [12], 1.13 fold enrichment (6-mer frequency, TF over GST control). In addition, the binding signal in [13] was 1.17 fold enrichment (6-mer frequency, TF over GST control); in assay [14] it was 1.06 fold enrichment (6-mer frequency, TF over GST control); in assay [15], 1.16 fold enrichment (6-mer frequency, TF over GST control); in [16], 1.09 fold enrichment (6-mer frequency, TF over GST control); in assay [17], 1.08 fold enrichment (6-mer frequency, TF over GST control).

These data come from PMC7862700, “An all-to-all approach to the identification of sequence-specific readers for epigenetic DNA modifications on cytosine”.
